Data on 24 molecules can be found in PubChem BioAssay (NCI).

This is part of a sample that, as a whole, favours compounds with a hit. Of some 83,000 tested, about 20% had one in any assay.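 Values shown are percent growth following 48 h exposure of cells in 96-well plates to a single concentration of compound; below 10 was considered active.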 Values without a mark were called inactive. Active and inactive are the calls of the source.

This assay relates to CCRF-CEM leukemia. Put plainly: NCI-60 one-dose screen, 48 h (100 = growth as untreated, 0 = no growth, -100 = all killed). Particulars: 10 µM unless noted.
Consider `O=C1/C(=C/C=C/c2ccco2)SC(=S)N1c1ccccc1`, for which the growth is 41.3%. Turning to `COc1cc(OC)c(S(N)(=O)=O)cc1C(C)=O`, the growth is 109%. Consider `CNC(=O)c1cc(Oc2ccc3nc(NC(=O)c4cc(N5CCOCC5)cc(C(F)(F)F)c4)sc3c2)ccn1`, for which the growth is 67.3%.

Consider `CCCCCc1ccc(S(=O)(=O)Nc2cccc(-c3csc(NC(=O)CCCCCN4CCN(CCO)CC4)n3)c2)cc1`, for which the growth was 46.7%. As for `CNC(=O)c1cc(Oc2ccc3nc(NC(=O)c4cccc(OC(F)(F)F)c4)sc3c2)ccn1`, the growth is 71.2%. Take `Cc1cc(C)c(N2C(=O)CC(Nc3ccc(Cl)cc3Cl)C2=O)c(C)c1` (centres undefined): the growth was 105%.

Take `Cc1ccc(C(=O)NN2C(=O)/C(=C/C=C/c3ccco3)SC2=S)cc1`: the growth was 103%.

In the case of `CC/C(=C/c1c(O)cccc1OC)c1ccc2c(OC)cccc2[o+]1`, the growth is 102%.

`Cc1ccc2c(c1)C(=O)/C(=C/c1cccc(F)c1)S2`: the growth is 104%. Consider `COc1cc(/C=C2\C(=O)Nc3ccccc32)ccc1OCc1ccc(F)cc1`, for which the growth is 102%. For the molecule `N/C(=N\C(N)=N\c1nc2ccccc2s1)c1ccc(C(F)(F)F)cc1`, the growth is 54.7%. For the molecule `CN(C)CCNC(=O)c1ccc(-c2nc3ccc4[nH]ncc4c3c3c2COCC3)cc1`, the growth is 2.22% (active). `O=C(Nc1nonc1-c1ccccc1)c1ccc(C(F)(F)F)cc1`: the growth was 50.8%.

As to `COc1cccc(C(=O)Nc2cccc(C#Cc3cccc4[nH]nc(N)c34)c2)c1`, the growth is 28.5%. Next, `Cn1ccnc1C(=O)/C=C/c1ccc(NC(=O)c2ccc(F)cc2)cc1`: 7.06% (active); `Nc1nc(-c2cccc([N+](=O)[O-])c2)c(N=Nc2ccccc2)s1`: 48.4%; `Cc1ccc(N2C(=O)/C(=C/C=C/c3ccco3)SC2=S)cc1`: 61.2%. Regarding `COc1cc(OC)c(S(N)(=O)=O)cc1C(=O)/C=C/c1ccc(C)cc1`, the growth was 16.7%.

Regarding `CN1CCC(n2cc(Nc3ncc4c(=O)n(-c5c(Cl)cccc5Cl)cc(Br)c4n3)cn2)CC1`, the growth was 8.75% (active).

Turning to `C#CC(=O)N(c1ccc(OC)cc1OC)C(C(=O)NCC(=O)OCC)c1cccs1` (centres undefined), the growth was -53.8% (active). As for `COc1ccc(/C=C(/C)c2ccc3ccc(OC)cc3[o+]2)c(O)c1`, the growth is 11.2%. To `Cc1ccc(-c2cc3nc(C(Cl)Cl)nc(C)n3n2)cc1` belongs 98.4%; to `Cc1ccc(-c2nnc(SCc3ccc(O)c4ncccc34)n2-c2ccccc2)cc1`, 8.76% (active); to `CCOc1ccccc1NC1=C(Cl)C(=O)c2nc(C)ccc2C1=O`, -6.33% (active).
